Results filed as inconclusive are left out. Activity calls are given as the source filed them.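 The calls were made as follows, unless noted: active = normalized viability below 100% at a tested concentration; inactive = the rest.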

Assay [1] is described as follows: Wnt pathway potentiators raising nuclear beta-catenin – imaging, WNT3A-conditioned medium, mouse C2C12, NPC library, primary screen (AID 1117326; in the data active = nuclear beta-catenin stimulation mostly above about 4.2%, no sharp cut-off; inactive = mostly below about 10%). The conditions noted are these: stronger effect = higher value.
The nature of assay [2]: stimulators of insulin release from INS-1E, primary screen, cell-based, 5 mM glucose, NPC library (AID 1117329;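 active = compound raises insulin release from rat beta cells at 5 mM glucose, no numeric limit stated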). The conditions noted are these: rat INS-1E insulin secretion, at 10 µM, stronger effect = higher value.
The nature of assay [3]: growth inhibition of GSK3B-pretreated HCT116 cells – cell-based, CellTiter-Glo, 0.2 to 20 µM (AID 1117336;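 active = compounds lowering colon cancer cell viability after pretreatment blocking the GSK3B kinase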). The conditions noted are these: HCT116 viability after GSK3B inhibitor, at 20 µM, stronger effect = higher value.
Assay [4] in a line: inhibition of endothelial tube formation, primary screen, imaging, VEGF stimulated, CD31 staining, tube area, NPC library (AID 1117340;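 active = compound that reduces growth-factor-driven endothelial tube area in a mixed cell culture, no cutoff stated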). The note with it: VEGF-stimulated ADSC/ECFC co-culture, at 10 µM, stronger effect = higher value.
Assay [5] in a line: GLP1 release stimulators, primary, NCI-H716, NPC library (AID 1117341;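 active = compound raises GLP1 secretion from the human gut endocrine cells, with no numeric limit stated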). The conditions noted are these: NCI-H716 cells, at 10 µM, stronger effect = higher value.
The nature of assay [6]: HCT116 colon cancer cell growth inhibition, primary screen, CellTiter-Glo luminescence, NPC library (AID 1117342;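 active = compounds that lower survival of HCT116 colon cancer cells in the luminescence readout, no numeric limit stated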). The note with it: at 20 µM (top of the series).
The nature of assay [7]: reduced SW480 viability measured with CellTiter-Glo, NPC library, primary (AID 1117343;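 active = compounds that lower viability of the colon cancer cells in the luminescence readout, with no numeric limit stated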). The conditions noted are these: CellTiter-Glo luminescence; at 20 µM (top of the series) unless noted.
Assay [8] is described as follows: NPC library primary testing for decreased DLD-1 cell viability via CellTiter-Glo (AID 1117346;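 active = compounds that lower survival of DLD-1 colon cancer cells in the luminescence readout, no cutoff given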). The note with it: DLD-1 viability, CellTiter-Glo luminescence; at 20 µM (top of the series).
A short description of assay [9]: viability loss in pontine glioma line – cell-based, SU-DIPG-XVII, MIPE5.0, CellTiter-Glo, qHTS, dose response (AID 1347060; cut-off not given, nearly all actives have AC50 up to about 26 µM;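 as to AC50: cells exposed to compound for 48 hours before viability readout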). The conditions noted are these: CellTiter-Glo ATP luminescence.
Assay [10] can be described thus: viability loss in pontine glioma line – cell-based, SU-DIPG-XIII, MIPE4.0, CellTiter-Glo, qHTS, dose response (AID 1347061; cut-off not given, nearly all actives have AC50 up to about 37 µM;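 also: cells exposed to compound for 48 hours before readout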). The conditions noted are these: CellTiter-Glo ATP luminescence.
Assay [11] can be described thus: viability loss in pontine glioma line – cell-based, SU-DIPG-IV, MIPE4.0, CellTiter-Glo, qHTS, dose response (AID 1347063; cut-off not given, nearly all actives have AC50 up to about 30 µM;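 also: compound exposure lasted 48 hours before the viability readout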). The conditions noted are these: CellTiter-Glo ATP luminescence.
Assay [12] has as its system Aerobactin synthetase IucA (Klebsiella pneumoniae). Briefly: inhibition of K. pneumoniae IucA enzyme – biochemical, Tocris library, absorbance (AID 1345561; call rule not given here;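 also: 100% = enzyme without compound and 0% = no enzyme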). The conditions noted are these: purified IucA enzyme assay, absorbance (OD) read-out; stronger effect = lower value;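 tested at 8 µM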.
Assay [13] in a line: viability loss with induced miR-34 in A549 – imaging, A549 dox-inducible miR-34, nuclei and caspase counts, primary screen (AID 1347080;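 active = compounds whose cell count with miR-34 switched on is under 0.7 times the count with it off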). The conditions noted are these: A549 miR-34 inducible, Hoechst nuclei count, 48 h.
Assay [14] can be described thus: galactose survival enhancers in mitochondrial complex I cybrids – cell-based, galactose medium, ATP luminescence, primary screen (AID 1645843;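 active = z-score of at least 1.8 in each of two replicates, scored against plate mean and spread of sample wells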;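 also: positive z means more ATP and so rescue of galactose-driven cybrid death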). The conditions noted are these: complex I mutant cybrid cells, 72 h, stronger effect = higher value.
Assay [15] is described as follows: growth inhibition of DIPG cells – cell-based, MIPE5.0 library, qHTS (AID 1347068; cut-off not given, nearly all actives have IC50 up to about 30 µM;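 as to IC50: cells exposed to compound for 48 hours before viability readout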). The note with it: SU-DIPG-XXV viability.
Assay [16] can be described thus: drug combination growth inhibition, ovarian cancer – cell-based, oncology-focused library, rucaparib conditional, profiling panel (AID 1508598). The note with it: patient-derived ovarian cancer cells, CellTiter-Glo viability, 144 h, stronger effect = lower value.

As for `CC(=O)SC[C@@H](C)C(=O)N1CCC[C@H]1C(=O)N[C@@H](Cc1ccccc1)C(=O)O`, the nuclear beta-catenin stimulation in [1] (at 10 µM) was -0.2% (inactive); in assay [1] (stimulation, at 2 µM), -1.6%. The insulin secretion stimulation in assay [2] is 0% (inactive). In addition, the viability decrease in [3] was -13.4% (inactive). The tube area decrease in assay [4] is 7.4% (inactive). Further, the GLP1 secretion stimulation in [5] is 0.3% (inactive). The inhibition of viability in assay [6] is 2.4% (inactive). The viability decrease (inhibition) in assay [7] was -15.3% (inactive); in [8], -1.4% (inactive). Further, the result in assay [9], in assay [10] and in assay [11] was inactive.
Regarding `COP(=O)(OC)OC(c1ccc(Cl)cc1)P(=O)(OC)OC` (stereo not given), the nuclear beta-catenin stimulation in assay [1] (at 10 µM) was -1.5% (inactive); in [1] (stimulation, at 2 µM) it was 1.2%. Besides, the insulin secretion stimulation in [2] is 1.8% (inactive). In [3], the viability decrease is -3.65% (inactive). In assay [4], the tube area decrease is -20.8% (inactive). For the same molecule, the GLP1 secretion stimulation in assay [5] is 1.3% (inactive). Moreover, in assay [6], the inhibition of viability is -20.4% (inactive). In addition, the viability decrease (inhibition) in assay [7] is -1% (inactive); in assay [8], 1.6% (inactive). For the same molecule, the remaining activity in [12] is 122% (inactive). The fold change in [13] (stronger effect = lower value, cell number ratio, induced over uninduced) is 0.979 (inactive); in assay [13] (measured here: relative caspase fold change +Dox/-Dox), 1.41. For the same molecule, the cell count in assay [13] (measured here: total cells with miR-34 induction, stronger effect = lower value) turned out to be 8810; in assay [13] (measured here: total cells without miR-34 induction), 8990. For the same molecule, in assay [14], the z-score was -0.085 (inactive).
As to `Nc1ccn(C[C@@H](CO)OCP(=O)(O)O)c(=O)n1`, the nuclear beta-catenin stimulation in [1] (at 10 µM) is 1.2% (inactive); in assay [1] (stimulation, at 2 µM), 0.4%. Besides, the insulin secretion stimulation in assay [2] was 1.05% (inactive). In addition, the viability decrease in [3] was 22.7% (inactive). Also, the tube area decrease in [4] was -2.6% (inactive). The GLP1 secretion stimulation in assay [5] was 0.9% (inactive). In assay [6], the inhibition of viability was 14.9% (inactive). Further, the viability decrease (inhibition) is 109% (active) in [7] and 2.8% (inactive) in [8]. Also, the molecule was called inactive in [9], in [10], in assay [11] and in assay [15].
Consider `CC(C)C[C@H](NC(=O)[C@H](Cc1ccccc1)NC(=O)c1cnccn1)B(O)O`, for which the nuclear beta-catenin stimulation in assay [1] (at 10 µM) is 132% (active); in assay [1] (stimulation, at 2 µM), 137%. The insulin secretion stimulation in assay [2] was 2.1% (inactive). The viability decrease in assay [3] is 99% (active). Moreover, the tube area decrease in assay [4] is 107% (active). Besides, the GLP1 secretion stimulation in assay [5] is 1.6% (inactive). In assay [6], the inhibition of viability was 100% (active). The viability decrease (inhibition) in [7] is 132% (active); in assay [8], 95.4% (active). Besides, the AC50 in assay [9] was 20.9 nM (active); in [10] it was 2090 nM (active); in assay [11], 8.33 nM (active). In assay [15], the IC50 is 26.3 nM (active). The viability in assay [16] (at 0.000305 µM, OCI-C5x cells, with rucaparib 10 µM, 100% = cells with rucaparib alone) is 114% (inactive); in assay [16] (at 0.000305 µM, OCI-C5x cells, without rucaparib), 117% (inactive); in assay [16] (at 0.000305 µM, OCI-P5x cells, with rucaparib 20 µM, 100% = cells with rucaparib alone) it was 85.1% (active); in assay [16] (at 0.000305 µM, OCI-P5x cells, without rucaparib) it was 23.5% (active); in assay [16] (at 0.00122 µM, OCI-C5x cells, with rucaparib 10 µM, 100% = cells with rucaparib alone), 114% (inactive); in assay [16] (at 0.00122 µM, OCI-C5x cells, without rucaparib) it was 113% (inactive). The viability in assay [16] (at 0.00122 µM, OCI-P5x cells, with rucaparib 20 µM, 100% = cells with rucaparib alone) was 85.3% (active); in assay [16] (at 0.00122 µM, OCI-P5x cells, without rucaparib) it was 28.3% (active); in assay [16] (at 0.00488 µM, OCI-C5x cells, with rucaparib 10 µM, 100% = cells with rucaparib alone), 119% (inactive); in assay [16] (at 0.00488 µM, OCI-C5x cells, without rucaparib), 115% (inactive); in [16] (at 0.00488 µM, OCI-P5x cells, with rucaparib 20 µM, 100% = cells with rucaparib alone), 102% (inactive); in assay [16] (at 0.00488 µM, OCI-P5x cells, without rucaparib) it was 94.3% (active). In addition, the viability is 38.9% (active) in assay [16] (at 0.0195 µM, OCI-C5x cells, with rucaparib 10 µM, 100% = cells with rucaparib alone); 15.9% (active) in assay [16] (at 0.0195 µM, OCI-C5x cells, without rucaparib); 5.88% (active) in assay [16] (at 0.0195 µM, OCI-P5x cells, with rucaparib 20 µM, 100% = cells with rucaparib alone); 1.5% (active) in [16] (at 0.0195 µM, OCI-P5x cells, without rucaparib); 2.87% (active) in [16] (at 0.0781 µM, OCI-C5x cells, with rucaparib 10 µM, 100% = cells with rucaparib alone); 2.36% (active) in assay [16] (at 0.0781 µM, OCI-C5x cells, without rucaparib). Moreover, the viability is 1.94% (active) in assay [16] (at 0.0781 µM, OCI-P5x cells, with rucaparib 20 µM, 100% = cells with rucaparib alone); 1.08% (active) in [16] (at 0.0781 µM, OCI-P5x cells, without rucaparib); 2.19% (active) in assay [16] (at 0.313 µM, OCI-C5x cells, with rucaparib 10 µM, 100% = cells with rucaparib alone); 1.67% (active) in assay [16] (at 0.313 µM, OCI-C5x cells, without rucaparib); 1.91% (active) in [16] (at 0.313 µM, OCI-P5x cells, with rucaparib 20 µM, 100% = cells with rucaparib alone); 0.96% (active) in assay [16] (at 0.313 µM, OCI-P5x cells, without rucaparib). Further, the viability in assay [16] (at 1.25 µM, OCI-C5x cells, with rucaparib 10 µM, 100% = cells with rucaparib alone) was 1.59% (active); in assay [16] (at 1.25 µM, OCI-C5x cells, without rucaparib), 1.6% (active); in [16] (at 1.25 µM, OCI-P5x cells, with rucaparib 20 µM, 100% = cells with rucaparib alone), 1.8% (active); in assay [16] (at 1.25 µM, OCI-P5x cells, without rucaparib), 0.86% (active); in assay [16] (at 5 µM, OCI-C5x cells, with rucaparib 10 µM, 100% = cells with rucaparib alone), 1.34% (active); in [16] (at 5 µM, OCI-C5x cells, without rucaparib), 1.65% (active). The viability is 1.02% (active) in [16] (at 5 µM, OCI-P5x cells, with rucaparib 20 µM, 100% = cells with rucaparib alone) and 0.609% (active) in assay [16] (at 5 µM, OCI-P5x cells, without rucaparib).

The record behind these values is PubChem BioAssay.
